Results published in ChEMBL document CHEMBL3988442, “University of Dundee, Small-Polar-MMV Screening Library” (2021).
The whole screen tested about 48,000 compounds, of which about 13,000 (27%) showed an effect of 50% or more. Some of the results follow.

Tested on: Wolbachia pipientis
Experiment: Anti-Wolbachia Cell-Based Screen
Type: functional
Parameters: scale not given: in the data most compounds retested in dose-response had high values
Details: 5 µM

Row | SMILES | Percent Effect [%]
1 | CN(Cc1csc(-c2cccs2)n1)Cc1cccnc1N | 16.69
2 | Cn1nc(Cn2cccn2)c2c1CN(Cc1ccoc1)C2.O=C(O)C(F)(F)F | -5.298
3 | O=C1OCCN1Cc1cc(C(F)(F)F)ccc1F | -10.76
4 | Cc1cc(C)n(C2CCCN(C(=O)c3ccn(C)c(=O)c3)C2)n1 (stereo unspecified) | -8.273
5 | CCN1C[C@@H]2[C@@H](OC)CCN(C(=O)c3cc(C)nn3CC)[C@@H]2C1.O=C(O)C(F)(F)F | -7.784
6 | COc1ccc2c(c1)CCCN(C(C)C(=O)NC(C)C)C2 (stereo unspecified) | -4.844
7 | CCN(C)S(=O)(=O)NCC1(c2cccc(Br)c2)CC1 | 0.1722
8 | Cc1cc(CN2CCCC2c2noc(C(C)C)n2)on1 (stereo unspecified) | 98.26
9 | Cn1cc(C2CCCN2C(=O)c2cnc(-c3ncccn3)s2)cn1 (stereo unspecified) | 107.5
10 | CN(C)C(=O)CN1CCc2ncnc(C3CC3)c2CC1 | 106.4
11 | CS(=O)(=O)c1cccc(Cl)c1C(=O)NCCN1C(=O)CCC1=O | -4.304
12 | NC(=O)Cn1ccc(NC(=O)C2(c3ccc(F)cc3)CC2)n1 | -13.95
13 | CCc1n[nH]c(C2CN(CC(=O)N(C)Cc3ccco3)CCO2)n1 (stereo unspecified) | -22.35
14 | COc1ccc(OC)c(-c2csc(-c3cccc(C(=O)O)c3)n2)c1 | -14.75
15 | CNC(=O)COC1COC2(CCN(c3ccc(C#N)cc3)CC2)C1.O=C(O)C(F)(F)F (stereo unspecified) | 4.884
16 | Cc1noc2nc3c(c(C(=O)/N=c4\[nH]nc(C(C)C)s4)c12)CCC3 | 96.48
17 | O=C1CO[C@H](c2ccc(NS(=O)(=O)c3ccccc3)cc2)[C@@H](CO)N1 | -4.896
18 | Cc1c(C)c2c(c(C)c1O)CC[C@](C)(C(=O)O)O2 [(R)-TROLOX] | 132.5
19 | COCCN(C)C(C(=O)O)c1cc(Cl)ccc1OC (stereo unspecified) | -4.575
20 | Cc1cc(NC(=O)NCC2CCOC2)no1 (stereo unspecified) | -3.66
21 | C[C@@H](CO)NC(=O)c1ccc2nc(NS(C)(=O)=O)sc2c1 | 93.82
22 | Cc1ccc2c(c1)c(CNC(=O)C1CCN(C(C)C)CC1)nn2C | -24.27

Row | SMILES | Percent Effect [%]
23 | Cc1ccc(NC(=O)[C@H]2C[C@H](C(=O)O)CN(CC(C)C)C2)cn1 | 103.8
24 | NC(=O)c1cnc(NC2CCN(C(=O)C3CC3)CC2)c(Cl)c1 | 4.189
25 | Cc1cc(CN(C)Cc2csc(-c3cccs3)n2)n[nH]1 | -0.07399
26 | CC1CCCN(C(=O)c2cccc(CS(C)(=O)=O)c2)C1 (stereo unspecified) | -2.941
27 | CN1CCC(CNC(=O)NCc2ccc(N(C)C)cc2)CC1 | -5.904
28 | Cc1noc(C)c1CC(=O)OCc1nc(N)c2ccccc2n1 | -18.91
29 | O=c1c2cccc(C(F)(F)F)c2ncn1C1CCNC1 (stereo unspecified) | -5.057
30 | CCOCCN1CCN(CCC(=O)N2CCCCC2)CC1 | -4.912
31 | CN(CC(=O)N1CCC(C(O)c2ccccc2)CC1)c1cnccn1 (stereo unspecified) | -4.983
32 | CCN(CC)CCSc1ncnc2[nH]ncc12 | -13.76
33 | O=C(NC1CC1)[C@H]1CC[C@@H]2[C@@H](CCN2c2ncc(F)cn2)O1.O=C(O)C(F)(F)F | -10.92
34 | CNC(=O)c1cn[nH]c1C1CCCN1C(=O)c1ccccn1 (stereo unspecified) | 122.3
35 | Cn1cnnc1C1CCCN(c2nc3ccccc3o2)C1 (stereo unspecified) | -0.3699
36 | O=C(NCCCc1cccs1)N1CCCCC1CCO (stereo unspecified) | -11.71
37 | CN(Cc1cnn(C)c1)C(=O)C1COc2ccccc2C1 (stereo unspecified) | -7.691
38 | CC1CCCN(Cc2csc(-c3ncccn3)n2)CC1 (stereo unspecified) | 3.521
39 | N#Cc1ccccc1C(=O)N1C[C@H]2CC[C@@H]1CN(Cc1ccccc1)C2 | 1.705
40 | Cc1nc(NC(C)C)nc2c1CN(Cc1cccs1)CC2 | 0.7721
41 | COc1ccccc1C(=O)N(Cc1nc(C)cs1)CC1CCCO1 (stereo unspecified) | -4.042
42 | OCC(O)CN(CCN1CCOCC1)Cc1ccco1 (stereo unspecified) | 99.07
43 | CC(=O)N1CC(=O)N(c2ccccc2)CC12CCN(CC1CC1)C2.O=C(O)C(F)(F)F (stereo unspecified) | -3.194
44 | COCCCN(CCOC)C(=O)Nc1ccc(Br)cc1 | 130.2

Row | SMILES | Percent Effect [%]
45 | CCOC(=O)C1(Cc2ccccc2-c2ccccc2OC)CCNCC1.Cl | 172.1
46 | Cn1nccc1C(=O)N1CCC(n2cc(-c3ccsc3)nn2)CC1 | -17.39
47 | Cc1nc(N2CCOCC2)nc2c1CN(CC(=O)N(C)C)CC2 | -19.6
48 | COCCN1C[C@@H]2CN(Cc3ccsc3)CCC[C@]2(C(=O)O)C1.O=C(O)C(F)(F)F.O=C(O)C(F)(F)F | 4.755
49 | O=C1CCc2ccccc2N1CCCn1cnnn1 | -8.538
50 | Cc1nc(N2CCN(C(=O)c3cccnc3)CC2)cc(-n2cccc2)n1 | 13.16
51 | COc1ccccc1C(=O)Nc1ccc(OC2CCN(C)CC2)cc1 | -27.65
52 | O=C(O)C(F)(F)F.c1nc2c(c(NC3CCC3)n1)CCNCC2 | -15.15
53 | CC(C)C1CN(C(=O)c2ccccc2)CCS1 (stereo unspecified) | -3.784
54 | CCCN1CCC(CC(=O)NCc2cc(O)ncn2)CC1 | -6.133
55 | CNC(=O)[C@H]1C[C@@H]2CN(C(=O)Nc3ccc(F)cc3)C[C@H]1O2 | -4.608
56 | CC(NC(=O)NCC1(c2ccc(F)cc2)CCCC1)c1nncn1C (stereo unspecified) | 121.9
57 | Cc1ccc(CNC(=O)c2oc3ccccc3c2CN(C)C)n1C | -0.2654
58 | Cc1cc2ccccc2n1CCC(=O)NCc1ncc[nH]1 | -13.5
59 | Cc1nc(COC(=O)c2cccc3c2OCCO3)no1 | 110.5
60 | CS(=O)(=O)NC1CCCN(C(=O)NCc2ccccc2Cl)C1 (stereo unspecified) | 118.4
61 | CCc1nc(CN2CCCC(NCc3ncc(C(C)(C)C)o3)C2)no1 (stereo unspecified) | 9.361
62 | NCCSc1nccc(-c2cnc(C3CC3)nc2-c2ccco2)n1 | 112.5
63 | O=C(NCCNc1ncccn1)N1CC=C(c2ccccc2)CC1 | 13.59
64 | COc1ccc(CNc2c(C)nn(C(C)C)c2C)cc1OC.Cl | 8.952
65 | Cc1cc(NCCNS(=O)(=O)c2cccc(Cl)c2)nc(C)n1 | 15.59
66 | O=C(C1CCOC1)N1CCC(OCc2ccccc2)CC1 (stereo unspecified) | 104.9
